JMJD2A Tudor inh – blocks the human JMJD2A Tudor domain; AlphaScreen JMJD2A-Tudor / H3K4me3 peptide binding; actives 4.4% (n = 390,000); Potency, µM (doses to about 114 µM), hits mostly inhibitors; further: nearly all actives have a fitted effect of over 50% in size
HP1b chromo inh – blocks HP1-beta chromodomain binding to methylated histone tails. actives 0.56% (n = 390,000). AlphaScreen HP1-beta / biotin-H3K9me3 peptide binding. P83916. Potency, µM (series often up to 114 µM), most hits filed as inhibitors; further: nearly all actives have a fitted effect of over 70% in size
Target sequence (P83916 whole entry, looked up): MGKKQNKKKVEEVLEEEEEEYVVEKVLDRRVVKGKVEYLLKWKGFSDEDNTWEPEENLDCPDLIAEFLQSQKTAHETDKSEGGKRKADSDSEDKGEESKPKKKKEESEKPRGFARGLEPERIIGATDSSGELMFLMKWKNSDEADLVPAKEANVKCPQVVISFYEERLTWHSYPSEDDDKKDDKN
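Compound inhibition of the preformed complex between 50 nM HP1-beta and 50 nM biotinylated H3K9me3 peptide was read by AlphaScreen. Buffer was PBS pH 7.4 with 0.01% Tween-20. Incubations ran 30 min at room temperature, with 10 ug/mL donor/acceptor beads.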
L3MBTL1 block – blocks human L3MBTL1; Q9Y468; AlphaScreen L3MBTL1–H3K9me1 peptide binding; Potency, µM (titrated, usually from 57.1 µM), most hits filed as inhibitors; actives 0.66% (n = 230,000); AID 485360; further: nearly all actives have a fitted effect of over 60% in size
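Displacement of a biotinylated histone H3(1-15) peptide monomethylated at Lys9 (75 nM) from L3MBTL1 (50 nM) was measured by AlphaScreen after a 30 min room-temperature compound incubation; cefsulodin titration served as intraplate control.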
BAZ2B block – BAZ2B (human) inhibition. Q9UIF8. AlphaScreen BAZ2B-H3K14Ac peptide displacement. Potency, µM (top dose mostly 114 µM), hits mostly inhibitors. actives 4.4% (n = 360,000). AID 504333; further: nearly all actives have a fitted effect of over 60% in size
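In this displacement format the biotinylated H3(5-23) peptide acetylated at Lys14 serves as ligand at 50 nM, with BAZ2B at 50 nM in PBS pH 7.4 containing 0.01% Tween-20. Donor and acceptor beads are 10 ug/mL final.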
G9a inh – G9a (human) methyltransferase inhibition. Q96KQ7. G9a H3K9 monomethylation, AlphaScreen, 2 h. Potency, µM (titrated, usually from 102 µM), hits mostly inhibitors. actives 8.8% (n = 350,000); further: nearly all actives have a fitted effect of over 75% in size
Target sequence (Q96KQ7 913-1193 limits assumed): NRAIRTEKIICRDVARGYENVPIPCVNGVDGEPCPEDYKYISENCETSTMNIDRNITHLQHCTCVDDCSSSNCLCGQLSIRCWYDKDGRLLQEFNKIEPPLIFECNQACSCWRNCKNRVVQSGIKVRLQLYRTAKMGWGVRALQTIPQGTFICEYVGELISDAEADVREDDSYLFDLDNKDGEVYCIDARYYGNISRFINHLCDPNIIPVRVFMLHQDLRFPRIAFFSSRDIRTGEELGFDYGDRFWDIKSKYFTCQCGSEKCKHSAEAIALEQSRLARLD
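G9a (20 nM) preincubated 15 min RT with compounds, then 500 nM biotinylated H3K9 peptide and 20 uM SAM added; 2 h RT reaction. Monomethyl-H3K9 product detected by AlphaScreen with anti-H3K9me1 antibody, streptavidin donor and anti-rabbit IgG acceptor beads.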
Of the large screens only hits and unclear results are named; the others gave an inactive call. Most compounds without a hit are left out; they make up all but 11% or so of the library. The call rests on the fitted dose curve; in most records, active means well fitted inhibition curve with a large enough effect; inconclusive means small, poorly fitted or top-dose-only effect; inactive means no such curve, though single readings can be large or run the other way.

CCOc1cccc(OCCCCN2CCCCC2)c1	JMJD2A Tudor inh inconclusive, HP1b chromo inh inconclusive, BAZ2B block inconclusive, G9a inh 8.9µM
O=C(NNC(=S)Nc1ccc(Br)cc1)c1cccnc1	G9a inh 10µM (no result: L3MBTL1 block)
CCOc1ccc(/C(O)=C2\C(=O)C(=O)N(CCOCCO)C2c2ccccc2OC)cc1 (stereo unspecified)	JMJD2A Tudor inh 18µM
COC(=O)CCC(C)C1CCC2C3CCC4CC(O)CCC4(C)C3CC(O)C12C (stereo unspecified)	none (no result: L3MBTL1 block, BAZ2B block, G9a inh)
Nc1nc(SCC(=O)Nc2cccc([N+](=O)[O-])c2)n[nH]1	none (no result: BAZ2B block, G9a inh)
O=C(NCC(c1ccc2c(c1)OCO2)N1CCN(c2ccccc2F)CC1)c1ccccc1F (stereo unspecified)	none (no result: L3MBTL1 block)
COc1ccc(S(=O)(=O)N(CC(=O)Nc2ccc3c(c2)OCO3)c2ccc(C)cc2)cc1	BAZ2B block inconclusive (no result: L3MBTL1 block)
Cc1ccc(NC(=O)CSc2nnc3c(n2)[nH]c2ccccc23)cc1	none (no result: L3MBTL1 block)
COc1cccc(CNCc2cccnc2)c1OCc1ccccc1	BAZ2B block inconclusive, G9a inh 79µM
CCN(C(=O)COC(=O)c1cc(C)n(-c2ccc(F)cc2)c1C)C1CCS(=O)(=O)C1 (stereo unspecified)	BAZ2B block inconclusive, G9a inh 50µM
COCCNC(=O)c1cc(Sc2ccc(F)cc2F)nc2ccccc12	G9a inh inconclusive (no result: L3MBTL1 block)
CN(C)c1ccc(NC(=O)CCN2C(=O)c3cccc([N+](=O)[O-])c3C2=O)cc1	G9a inh 10µM
Cc1c(C(=O)NCc2ccco2)oc2ccccc12	none (no result: L3MBTL1 block)
CC(/C=C1\SC(=S)N(CCCC(=O)Nc2ccc(C(=O)O)c(O)c2)C1=O)=C\c1ccccc1	JMJD2A Tudor inh 40µM, HP1b chromo inh inconclusive, L3MBTL1 block 40µM, BAZ2B block inconclusive, G9a inh inconclusive
Cc1ccc2oc(C(=O)N(Cc3ccccc3F)C3CCS(=O)(=O)C3)c(C)c2c1 (stereo unspecified)	none (no result: L3MBTL1 block)
O=C1NC(c2ccc(Cl)c([N+](=O)[O-])c2)Nc2ccccc21 (stereo unspecified)	G9a inh inconclusive (no result: L3MBTL1 block)
CCOC(=O)Cc1csc(-n2sc3ccccc3c2=O)n1	JMJD2A Tudor inh 18µM, HP1b chromo inh inconclusive, BAZ2B block 5µM, G9a inh 1.1µM (no result: L3MBTL1 block)
COc1cc(-c2nc(C(N)=O)c3c(n2)n(-c2cccc(C)c2)c(=O)n3C)cc(OC)c1OC	none (no result: L3MBTL1 block)
COC(=O)c1c2c(nc3ccccc13)CCC2	G9a inh inconclusive (no result: L3MBTL1 block)
CC1=CN2C(=N)/C(=C/c3ccc(Sc4ccc(C)cc4)o3)C(=O)N=C2S1	HP1b chromo inh 28µM, L3MBTL1 block inconclusive, BAZ2B block 22µM, G9a inh 25µM
Cc1cccc(N2CCN(C(=O)CCCn3c(=O)[nH]c4ccsc4c3=O)CC2)c1C	none (no result: L3MBTL1 block)
COc1ccc(/C=C2\SC(=O)N(CCC(=O)Nc3ccccc3)C2=O)cc1OC	G9a inh inconclusive
CCNC(=O)c1nn(-c2ccccc2C)nc1CO	none (no result: L3MBTL1 block)
S=C(Nc1ccc2nc(-c3ccccn3)c(-c3ccccn3)nc2c1)N1CCCCCC1	G9a inh 20µM
CCC(=O)Nc1ccc2nc(SCCOc3ccc(C)cc3OC)sc2c1	none (no result: L3MBTL1 block)
CC(C)C[C@@H](CN)NC(=O)c1nc[nH]c1C(=O)N[C@@H](Cc1ccccc1)C(=O)CNC[C@H](C)NC(=O)c1nc[nH]c1C(=O)N[C@@H](CC(C)C)C(=O)O	JMJD2A Tudor inh 56µM (no result: L3MBTL1 block, BAZ2B block, G9a inh)
C#CCN(C)CC/C=C1\c2ccccc2CSc2ccccc21	BAZ2B block inconclusive, G9a inh 14µM
Oc1ccc(Nc2nc(-c3ccccc3O)nc3ccccc23)cc1	JMJD2A Tudor inh inconclusive, BAZ2B block inconclusive, G9a inh 50µM (no result: L3MBTL1 block)
CC1CCN(S(=O)(=O)c2cc(F)ccc2CN2C(=O)c3cccnc3C2=O)CC1	BAZ2B block 56µM (no result: L3MBTL1 block)
CCC1(c2ccccc2)NC(=O)N(CC(=O)Nc2ccccc2N2CCCC2)C1=O (stereo unspecified)	G9a inh 40µM
COc1ccc(-c2c(C#N)c(C)nc3c2C(=O)c2ccccc2-3)cc1	none
COC(=O)C1CSc2[nH]c(=O)sc2C1c1ccc(O)c(OC)c1 (stereo unspecified)	G9a inh 14µM (no result: L3MBTL1 block)
CN(C)c1ccc(C(=O)N2CCCC(N3CCN(Cc4ccc5c(c4)OCO5)CC3)C2)cc1 (stereo unspecified)	BAZ2B block inconclusive (no result: L3MBTL1 block, G9a inh)
O=S(=O)(Nc1cccc2ncccc12)c1cccs1	JMJD2A Tudor inh 56µM, BAZ2B block 56µM
CCc1nc(SCC(=O)c2ccc3c(c2)OCCO3)c2ccccc2n1	G9a inh 8.91µM
COc1ccccc1-c1nnc(SCC(=O)NCc2cccs2)n1N	none
Cc1ccccc1Nc1sc(C(=O)Nc2cccc(Cl)c2)c(N)c1C(N)=O	BAZ2B block inconclusive, G9a inh 79.4µM
CCc1ccccc1NC(=O)C(=O)NCC(c1cccnc1)N1CCN(c2ccccc2F)CC1 (stereo unspecified)	none (no result: L3MBTL1 block)
CCSc1nnc(NC(=O)CSc2sc3c(O)cc(=O)[nH]c3c2C#N)s1	JMJD2A Tudor inh inconclusive, BAZ2B block 79µM, G9a inh inconclusive (no result: L3MBTL1 block)
OCC[C@@H]1C[C@H](O)[C@@H](O)[C@@]2(CCc3ccccc3O2)O1	G9a inh 79µM
CCOC1=C/C(=C/c2c(N)n3nc(CC(=O)N4CCCC4)sc3nc2=O)C=CC1=O	G9a inh 79.4µM (no result: L3MBTL1 block)
CCOc1ccc(C(=O)NCC(C)C)cc1	G9a inh 0.891µM (no result: L3MBTL1 block)
Nc1ccccc1NC(=O)CCn1c(=S)[nH]c2ccccc2c1=O	G9a inh 45µM (no result: L3MBTL1 block)
O=C(Cc1ccc(Cl)cc1)NCC(c1cccs1)S(=O)(=O)c1ccccc1 (stereo unspecified)	none (no result: L3MBTL1 block)
CCOc1ccc(C2C(=O)N(C3CCCCC3)CC(=O)N2Cc2ccccc2OC)cc1OC (stereo unspecified)	none (no result: L3MBTL1 block)
O=C(CSc1ccccn1)Nc1nonc1[N+](=O)[O-]	none (no result: L3MBTL1 block, G9a inh)
COc1ccc(/C=C(\CC(=O)O)c2nc3ccccc3s2)cc1O	none (no result: L3MBTL1 block)
Nn1c(Cc2ccc(F)cc2)n[nH]c1=S	JMJD2A Tudor inh 4.5µM, G9a inh 3.5µM (no result: BAZ2B block)
COC(=O)c1ccc[n+](CC(=O)Nc2ccc(OC(F)F)cc2)c1	JMJD2A Tudor inh inconclusive, HP1b chromo inh inconclusive, G9a inh 44.7µM
NC(=O)c1c(NC(=O)C2CCCO2)sc2c1CCCC2 (stereo unspecified)	JMJD2A Tudor inh inconclusive, HP1b chromo inh inconclusive, G9a inh 3.2µM
CCOC(=O)N1CCN(C(=O)CN(c2cccc(Cl)c2)S(=O)(=O)c2ccccc2)CC1	none (no result: L3MBTL1 block)
Nc1nnc(SCc2ccc([N+](=O)[O-])cc2)s1	none
O=C(O)CCc1ccc(S(=O)(=O)Nc2cc(C(F)(F)F)ccc2N2CCCC2)cc1	JMJD2A Tudor inh inconclusive, L3MBTL1 block inconclusive, BAZ2B block 79.4µM, G9a inh 28.2µM
CC(=O)OC1(C(C)=O)CCC2C3CC(Cl)C4=CC(=O)CCC4(C)C3CCC21C (stereo unspecified)	none (no result: L3MBTL1 block, BAZ2B block, G9a inh)
COC(=O)c1ccc(C2NC(=O)CCC2[N+](=O)[O-])cc1 (stereo unspecified)	none (no result: L3MBTL1 block)
Cc1cc(C)n2nc(C(=O)OCC(=O)N3C(C)CCCC3C)nc2n1 (stereo unspecified)	none
CSCCC(NC(=O)c1cccc(S(=O)(=O)N2CCOCC2)c1)C(=O)Nc1ccc(F)cc1 (stereo unspecified)	G9a inh 7.1µM
O=C(NCc1ccccc1Cl)C(=O)NCC1OCCCN1S(=O)(=O)c1cccs1 (stereo unspecified)	BAZ2B block inconclusive (no result: L3MBTL1 block, G9a inh)

Assay outcomes (PubChem BioAssay)
